Data reported in PubChem BioAssay (NCI).
Compounds without any hit were thinned out: in the full panel of roughly 79,000, 15% have a hit. Values without a mark were called inactive. Calls of active or inactive are those of the source. No stated cut-off is given here; in the data, active means growth inhibition above about 70%; inactive means the rest.

Columns and labels:
[1] = NCI Yeast Anticancer Drug Screen. Data for the rad50 strain (AID 155);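 further: 0% = growth of vehicle-only cultures of the same strain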; conditions: S. cerevisiae rad50 strain growth inhibition, stronger effect = higher value
In short: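 Readout: growth inhibition relative to vehicle-treated cultures. Compound exposure was carried out in a genetically defined yeast strain deficient in DNA damage repair.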

[2] = NCI Yeast Anticancer Drug Screen. Data for the mec2-1 strain (AID 157); conditions: S. cerevisiae mec2-1 strain, stronger effect = higher value
In short: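 Mutant yeast (mec2-1) grown with compound; growth inhibition relative to vehicle control reported.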

[3] = NCI Yeast Anticancer Drug Screen. Data for the sgs1 mgt1 strain (AID 161);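 further: 0% = growth of cultures given vehicle only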; conditions: S. cerevisiae sgs1 mgt1 strain, stronger effect = higher value
In short: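 Percent growth inhibition was derived by comparing compound-exposed mutant yeast with vehicle-exposed cultures. The strain carries alterations in DNA damage repair.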

[4] = NCI Yeast Anticancer Drug Screen. Data for the cln2 rad14 strain (AID 165);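 further: 0% = growth equal to vehicle treated cultures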; conditions: S. cerevisiae cln2 rad14 strain, stronger effect = higher value
In short: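 Readout is yeast growth inhibition versus vehicle-treated controls, using a strain with cln2 and rad14 alterations exposed to compound.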

[5] = NCI Yeast Anticancer Drug Screen. Data for the bub3 strain (AID 167); conditions: S. cerevisiae bub3 mutant strain, stronger effect = higher value
In short: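 Readout: yeast growth inhibition, expressed relative to vehicle-only wells. The test organism is a mutant strain from a panel with lesions in DNA repair or checkpoint genes.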

[6] = NCI Yeast Anticancer Drug Screen. Data for the mlh1 rad18 strain (AID 175); conditions: S. cerevisiae mlh1 rad18 strain growth inhibition, stronger effect = higher value
In short: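 Genetically defined yeast (DNA repair-deficient) exposed to compounds; growth inhibition determined relative to vehicle.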

[7] = at 5.0 µM (retest, dose inferred, filed as 0.5)
[8] = at 50.0 µM (retest, dose inferred, filed as 5.0)

In the case of `CN1CCC(c2ccccc2)(c2ccccc2)C(=O)C1`, the growth inhibition [1, 7] is reported as 11%, the growth inhibition [1, 8] is reported as 95% (active) and the growth inhibition ([1]; at 50.0 µM) is reported as 95.2% (active). The growth inhibition [2, 7] was -5%, the growth inhibition [2, 8] was 83% (active) and the growth inhibition ([2]; at 50.0 µM) was 94% (active). The growth inhibition [3, 7] was 21%, the growth inhibition [3, 8] was 95% (active) and the growth inhibition ([3]; at 50.0 µM) was 93.8% (active). The growth inhibition [4, 7] was 15%, the growth inhibition [4, 8] was 69% and the growth inhibition ([4]; at 50.0 µM) was 74.3% (active). The growth inhibition [5, 7] was 34%, the growth inhibition [5, 8] was 96% (active) and the growth inhibition ([5]; at 50.0 µM) was 89.2% (active). The growth inhibition [6, 7] was 47%, the growth inhibition [6, 8] was 95% (active) and the growth inhibition ([6]; at 50.0 µM) was 94.5% (active).

With `O=[N+]([O-])CC(O)c1ccccc1` (stereo not drawn) the growth inhibition [1, 7] was 4%, the growth inhibition [1, 8] was 26% and the growth inhibition ([1]; at 50.0 µM) was 98.4% (active). The growth inhibition [2, 7] was -1%, the growth inhibition [2, 8] was -3% and the growth inhibition ([2]; at 50.0 µM) was 52.2%. For the same molecule, the growth inhibition [3, 7] was -2%, the growth inhibition [3, 8] was 1% and the growth inhibition ([3]; at 50.0 µM) was 50.2%. The growth inhibition [4, 7] was -2%, the growth inhibition [4, 8] was -1% and the growth inhibition ([4]; at 50.0 µM) was 98.6% (active). For the same molecule, the growth inhibition [5, 7] was -2%, the growth inhibition [5, 8] was 1% and the growth inhibition ([5]; at 50.0 µM) was 50.9%. The growth inhibition [6, 7] was -2%, the growth inhibition [6, 8] was 4% and the growth inhibition ([6]; at 50.0 µM) was 51.9%.

With `O=C1/C(=C/c2ccccc2)CCC/C1=C\c1ccccc1` the growth inhibition [1, 7] was 27%, the growth inhibition [1, 8] was 60% and the growth inhibition ([1]; at 50.0 µM) was 83.8% (active). The growth inhibition [2, 7] was 29%, the growth inhibition [2, 8] was 77% (active) and the growth inhibition ([2]; at 50.0 µM) was 86.6% (active). For the same molecule, the growth inhibition [3, 7] was 36%, the growth inhibition [3, 8] was 72% (active) and the growth inhibition ([3]; at 50.0 µM) was 82.3% (active). The growth inhibition [4, 7] was 21%, the growth inhibition [4, 8] was 52% and the growth inhibition ([4]; at 50.0 µM) was 80.3% (active). The growth inhibition [5, 7] was 41%, the growth inhibition [5, 8] was 69% and the growth inhibition ([5]; at 50.0 µM) was 84.8% (active). The growth inhibition [6, 7] was 58% and the growth inhibition [6, 8] was 76% (active).

In the case of `O=C1C=CC(=O)c2c(O)c(CO)c(CO)c(O)c21`, the growth inhibition [1, 7] is reported as 28%, the growth inhibition [1, 8] is reported as 95% (active) and the growth inhibition ([1]; at 50.0 µM) is reported as 75.4% (active). For the same molecule, the growth inhibition [2, 7] was 27%, the growth inhibition [2, 8] was 96% (active) and the growth inhibition ([2]; at 50.0 µM) was 84.4% (active). The growth inhibition [3, 7] was 28%, the growth inhibition [3, 8] was 94% (active) and the growth inhibition ([3]; at 50.0 µM) was 51%. For the same molecule, the growth inhibition [4, 7] was 24%, the growth inhibition [4, 8] was 84% (active) and the growth inhibition ([4]; at 50.0 µM) was 15.5%. For the same molecule, the growth inhibition [5, 7] was 40%, the growth inhibition [5, 8] was 98% (active) and the growth inhibition ([5]; at 50.0 µM) was 74.2% (active). The growth inhibition [6, 7] was 30% and the growth inhibition [6, 8] was 96% (active).

Molecule `CCCCCCC1N=C(N)N=C(N)N1c1cccc(Cl)c1` (stereo not drawn) has a growth inhibition [1, 7] of 17%, a growth inhibition [1, 8] of 61% and a growth inhibition ([1]; at 50.0 µM) of -25.1%. It also gave a growth inhibition [2, 7] of 10%, a growth inhibition [2, 8] of 56% and a growth inhibition ([2]; at 50.0 µM) of 48.8%. It also gave a growth inhibition [3, 7] of 8%, a growth inhibition [3, 8] of 55% and a growth inhibition ([3]; at 50.0 µM) of 46.4%. For the same molecule, the growth inhibition [4, 7] was 1%, the growth inhibition [4, 8] was 24% and the growth inhibition ([4]; at 50.0 µM) was -53.5%. The growth inhibition [5, 7] was 34%, the growth inhibition [5, 8] was 81% (active) and the growth inhibition ([5]; at 50.0 µM) was 52.9%. For the same molecule, the growth inhibition [6, 7] was 7%, the growth inhibition [6, 8] was 98% (active) and the growth inhibition ([6]; at 50.0 µM) was 89.6% (active).

In the case of `COc1cc(N(CCC#N)CCC#N)ccc1/C(N=Nc1ccc([N+](=O)[O-])cc1)=N/NC(=O)c1cc(Br)ccc1O`, the growth inhibition [1, 7] is reported as 6%, the growth inhibition [1, 8] is reported as 27% and the growth inhibition ([1]; at 50.0 µM) is reported as 63%. It also gave a growth inhibition [2, 7] of 14%, a growth inhibition [2, 8] of 42% and a growth inhibition ([2]; at 50.0 µM) of 44.6%. It also gave a growth inhibition [3, 7] of -6%, a growth inhibition [3, 8] of 35% and a growth inhibition ([3]; at 50.0 µM) of 40.6%. The growth inhibition [4, 7] was 10%, the growth inhibition [4, 8] was 11% and the growth inhibition ([4]; at 50.0 µM) was 55.1%. The growth inhibition [5, 7] was 8%, the growth inhibition [5, 8] was 48% and the growth inhibition ([5]; at 50.0 µM) was 51%. For the same molecule, the growth inhibition [6, 7] was 15%, the growth inhibition [6, 8] was 37% and the growth inhibition ([6]; at 50.0 µM) was 46.1%.

With `c1csc(-c2[nH]nc3c2CCc2ccccc2-3)c1` the growth inhibition [1, 7] was 19%, the growth inhibition [1, 8] was 97% (active) and the growth inhibition ([1]; at 50.0 µM) was 98.3% (active). The growth inhibition [2, 7] was -13%, the growth inhibition [2, 8] was 97% (active) and the growth inhibition ([2]; at 50.0 µM) was 96.6% (active). For the same molecule, the growth inhibition [3, 7] was -2%, the growth inhibition [3, 8] was 98% (active) and the growth inhibition ([3]; at 50.0 µM) was 97.6% (active). For the same molecule, the growth inhibition [4, 7] was -6%, the growth inhibition [4, 8] was 96% (active) and the growth inhibition ([4]; at 50.0 µM) was 98.5% (active). For the same molecule, the growth inhibition [5, 7] was 18%, the growth inhibition [5, 8] was 98% (active) and the growth inhibition ([5]; at 50.0 µM) was 97.1% (active). The growth inhibition [6, 7] was -3%, the growth inhibition [6, 8] was 97% (active) and the growth inhibition ([6]; at 50.0 µM) was 98.8% (active).

In the case of `CCN(CC)CCNc1ccc([N+](=O)[O-])c2sc3ccccc3c(=O)c12`, the growth inhibition [1, 7] is reported as 46%, the growth inhibition [1, 8] is reported as 95% (active) and the growth inhibition ([1]; at 50.0 µM) is reported as 86.2% (active). The growth inhibition [2, 7] was 13%, the growth inhibition [2, 8] was 85% (active) and the growth inhibition ([2]; at 50.0 µM) was 90.7% (active). The growth inhibition [3, 7] was 19%, the growth inhibition [3, 8] was 84% (active) and the growth inhibition ([3]; at 50.0 µM) was 41.2%. For the same molecule, the growth inhibition [4, 7] was 12%, the growth inhibition [4, 8] was 60% and the growth inhibition ([4]; at 50.0 µM) was 20.5%. The growth inhibition [5, 7] was 27%, the growth inhibition [5, 8] was 98% (active) and the growth inhibition ([5]; at 50.0 µM) was 17.7%. For the same molecule, the growth inhibition [6, 7] was 33%, the growth inhibition [6, 8] was 88% (active) and the growth inhibition ([6]; at 50.0 µM) was 90.3% (active).

In the case of `CCC[CH2][Sn]1([CH2]CCC)[O]C2C(CO)OC(n3ccc(N)nc3=O)C2[O]1` (stereo not drawn), the growth inhibition [1, 7] is reported as 46%, the growth inhibition [1, 8] is reported as 97% (active) and the growth inhibition ([1]; at 50.0 µM) is reported as 86.8% (active). The growth inhibition [2, 7] was 48%, the growth inhibition [2, 8] was 98% (active) and the growth inhibition ([2]; at 50.0 µM) was 89.7% (active). For the same molecule, the growth inhibition [3, 7] was 83% (active), the growth inhibition [3, 8] was 99% (active) and the growth inhibition ([3]; at 50.0 µM) was 88.5% (active). The growth inhibition [4, 7] was 71% (active), the growth inhibition [4, 8] was 99% (active) and the growth inhibition ([4]; at 50.0 µM) was 83.6% (active). The growth inhibition [5, 7] was 89% (active), the growth inhibition [5, 8] was 99% (active) and the growth inhibition ([5]; at 50.0 µM) was 87.3% (active). For the same molecule, the growth inhibition [6, 7] was 26%, the growth inhibition [6, 8] was 96% (active) and the growth inhibition ([6]; at 50.0 µM) was 84.2% (active).

In the case of `Oc1ccc(Cl)cc1Cc1cc(Cl)ccc1O`, the growth inhibition [1, 7] is reported as -1%, the growth inhibition [1, 8] is reported as 99% (active) and the growth inhibition ([1]; at 50.0 µM) is reported as 3.65%. The growth inhibition [2, 7] was -3%, the growth inhibition [2, 8] was 99% (active) and the growth inhibition ([2]; at 50.0 µM) was 10.3%. The growth inhibition [3, 7] was 0%, the growth inhibition [3, 8] was 99% (active) and the growth inhibition ([3]; at 50.0 µM) was -2.55%. For the same molecule, the growth inhibition [4, 7] was -16%, the growth inhibition [4, 8] was 99% (active) and the growth inhibition ([4]; at 50.0 µM) was 24.6%. The growth inhibition [5, 7] was -3%, the growth inhibition [5, 8] was 99% (active) and the growth inhibition ([5]; at 50.0 µM) was 16.6%. The growth inhibition [6, 7] was -5%, the growth inhibition [6, 8] was 99% (active) and the growth inhibition ([6]; at 50.0 µM) was -7.85%.
